Test [1] in a line: qHTS assay to identify small molecule antagonists of the thyroid receptor (TR) signaling pathway - cell viability counter screen (AID 743064). Also: nearly all actives have a fitted effect of over 50% in size. Summed up: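 Rat GH3 pituitary tumor cells stably expressing two TR response elements driving luciferase were plated, rested 4 h, then dosed with library compounds and T3 (1 nM final). After 23.5 h at 37 °C, CellTiter-Fluor was added for 30 min and fluorescence recorded.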
(In general: In qHTS, concentration-response curves come from the screen itself.)

Test [2] is described as follows: qHTS assay to identify small molecule antagonists of the thyroid receptor (TR) signaling pathway (AID 743065). Also: series mostly up to about 70 µM; nearly all actives have a fitted effect of over 55% in size. The procedure, abridged:
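GH3.TRE-Luc rat pituitary cells carrying two TR response elements driving luciferase were plated for 4 h, given compound plus 1 nM T3 (final), and incubated 23.5 h at 37 C. ONE-Glo luminescence measured reporter inhibition; CellTiter-Fluor fluorescence tracked cytotoxicity.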

The subject of test [3] is thyroid hormone receptor (rat, GH3 cells). Put plainly: qHTS assay to identify small molecule agonists of the thyroid receptor (TR) signaling pathway (AID 743066; calls by dose curve).
The nature of test [4]: qHTS assay to identify small molecule antagonists of the estrogen receptor alpha (ER-alpha) signaling pathway - cell viability counter screen (AID 743074; calls by dose curve;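 also: HEK293 cells carrying ER-alpha-UAS-bla reporter stimulated with 17beta-estradiol; nearly all actives have a fitted effect of over 45% in size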).
Test [5] is described as follows: qHTS assay to identify small molecule antagonists of the estrogen receptor alpha (ER-alpha) signaling pathway using the BG1 cell line - cell viability counter screen (AID 743081).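 Also: compound given together with 17beta-estradiol as the ER stimulus; series mostly up to about 70 µM; nearly all actives have a fitted effect of over 45% in size.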
A further test has as its target Aromatase (Homo sapiens) (UniProt P11511). Description: qHTS assay to identify aromatase inhibitors (AID 743083). Also: series mostly up to about 70 µM; nearly all actives have a fitted effect of over 55% in size.
Test [6] can be described thus: qHTS assay to identify aromatase inhibitors - cell viability counter screen (AID 743084).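 Also: cells stimulated with testosterone during compound exposure; nearly all actives have a fitted effect of over 55% in size.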
For test [7], the target named is Aryl hydrocarbon receptor (Homo sapiens) (UniProt P35869). Put plainly: qHTS assay to identify small molecule that activate the aryl hydrocarbon receptor (AhR) signaling pathway (AID 743085). Also: nearly all actives have a fitted effect of over 15% in size. Also: potency is read from the fitted curve at half-maximal effect.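 As to activation: HG2L7.5c1 human HepG2 liver cells with stably integrated DRE-driven firefly reporter; series mostly up to about 70 µM.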 Summed up:
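Compounds were tested in HepG2 hepatocellular carcinoma cells harbouring a stably integrated luciferase gene under control of 20 DREs. Increased reporter signal after 24 h treatment at 37C was taken as AhR activation.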

Test [8] is described as follows: qHTS assay to identify small molecule that activate the aryl hydrocarbon receptor (AhR) signaling pathway - cell viability counter screen (AID 743086).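 Also: HepG2 liver cells carrying the AhR DRE luciferase reporter; series mostly up to about 70 µM; nearly all actives have a fitted effect of over 45% in size.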 Summed up:
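HepG2-AhR-luc (HG2L7.5c1) cells, 4000/well, were preincubated 5 h at 37C, exposed to compound in qHTS format for 24 hr at 37C, then given CellTiter-Fluor for 30 min; viability was read as fluorescence in the reporter wells.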

Test [9] concerns the target Peroxisome proliferator-activated receptor gamma (Homo sapiens) (UniProt P37231). Put plainly: qHTS assay to identify small molecule agonists of the peroxisome proliferator-activated receptor gamma (PPARg) signaling pathway (AID 743094; active = well fitted activation curve with a large enough effect in the signal ratio in the repeat runs, not every such curve was filed as active; inconclusive = weak or mixed curves, or effect the other way; inactive = no such curve, though single readings can be large or run the other way; the % refers to the signal ratio). Summed up:
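Agonism was assessed in a beta-lactamase reporter system, HEK293H cells with a stably integrated UAS-bla construct under PPARg control; the 17 h treatment at 37C preceded a 1 h room-temperature FRET substrate read.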

Test [10] in a line: qHTS assay to identify small molecule antagonists of the peroxisome proliferator-activated receptor gamma (PPARg) signaling pathway - cell viability counter screen (AID 743194). Also: nearly all actives have a fitted effect of over 55% in size. The procedure, abridged: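 PPARg-UAS-bla HEK293H cells were plated, rested 5 h at 37 C, then treated with compounds plus rosiglitazone (50 nM final) for 17 h at 37 C; viability was then read by CellTiter-Glo luminescence after 30 min at room temperature.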

The nature of test [11]: qHTS assay for small molecule agonists of the antioxidant response element (ARE) signaling pathway (AID 743202; active = well fitted activation curve with a large enough effect in the signal ratio in the repeat runs, not every such curve was filed as active; inconclusive = weak or mixed curves, or effect the other way; inactive = no such curve, though single readings can be large or run the other way; the % refers to the signal ratio). Summed up: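 Following a 16 h, 37 C exposure of reporter HepG2 cells (ARE-driven beta-lactamase, 2,000 cells/well) to compounds, FRET substrate was applied for 2 h at room temperature and fluorescence intensity recorded.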
Test [12] is described as follows: qHTS assay for small molecule agonists of the antioxidant response element (ARE) signaling pathway - cell viability counter screen (AID 743203; calls by dose curve; also: nearly all actives have a fitted effect of over 55% in size). Summed up:
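ATP content via CellTiter-Glo luminescence served as the viability measure. Cells: ARE-bla HepG2, 2,000 per well. Exposure: 16 hrs, 37C/5% CO2.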

Test [13] can be described thus: qHTS assay for small molecule activators of the heat shock response signaling pathway - cell viability counter screen (AID 743209). Also: nearly all actives have a fitted effect of over 50% in size. The procedure, abridged: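 Compounds dissolved in DMSO were added to overnight-plated HSE-bla HeLa cells and left 5 h at 37 C. Cell viability was quantified by luminescence using CellTiter-Glo.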
Test [14] is described as follows: qHTS assay for small molecule activators of the heat shock response signaling pathway (AID 743210; active = well fitted activation curve with a large enough effect in the signal ratio in the repeat runs, with a control signal flat, not every such curve was filed as active; inconclusive = weak or mixed curves; the % refers to the signal ratio; also: series mostly up to about 63 µM). The procedure, abridged:
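Heat shock element–beta-lactamase HeLa reporter cells; qHTS with compounds for 5 h at 37 C; detection by FRET substrate fluorescence after 2.5 h at RT.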

Test [15] addresses Peroxisome proliferator-activated receptor gamma (Homo sapiens) (UniProt P37231). Put plainly: qHTS assay to identify small molecule antagonists of the peroxisome proliferator-activated receptor gamma (PPARg) signaling pathway (AID 743191; calls by dose curve; also: series mostly up to about 63 µM; nearly all actives have a fitted effect of over 30% in size). The procedure, abridged: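 GeneBLAzer PPARg UAS-bla HEK293H cells carrying a UAS-driven beta-lactamase reporter were plated at 3000 cells/well, preincubated 5 h at 37C, then given compound for 17 h at 37C; LiveBLAzer B/G FRET substrate was read after 1 h at room temperature.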

Test [16] concerns the target Estrogen receptor (Homo sapiens) (UniProt P03372). Description: qHTS assay to identify small molecule agonists of the estrogen receptor alpha (ER-alpha) signaling pathway (AID 743075; calls by dose curve;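 also: HEK293 GripTite cells with ER-alpha and UAS-driven beta-lactamase reporter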; also: potency is read from the fitted curve at half-maximal effect).
Test [17] shares this target. Put plainly: qHTS assay to identify small molecule agonists of the estrogen receptor alpha (ER-alpha) signaling pathway using the BG1 cell line (AID 743079). Also: nearly all actives have a fitted effect of over 20% in size. Also: potency is read from the fitted curve at half-maximal effect.
The nature of test [18]: qHTS assay to identify small molecule antagonists of the estrogen receptor alpha (ER-alpha) signaling pathway using the BG1 cell line (AID 743080; calls by dose curve;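 also: BG1 cells stimulated with 17beta-estradiol alongside compound; series mostly up to about 70 µM; nearly all actives have a fitted effect of over 25% in size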). The procedure, abridged: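 Endogenous full-length ER-alpha in BG1-Luc-4E2 cells drives a stably integrated 4×ERE luciferase gene; compounds were tested against 17beta-estradiol over 21.5 h, with luminescence and multiplexed viability fluorescence recorded.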

Test [19] deals with Estrogen receptor (Homo sapiens) (UniProt P03372). Put plainly: qHTS assay to identify small molecule antagonists of the estrogen receptor alpha (ER-alpha) signaling pathway (AID 743069; active = well fitted curve in the direction sought with a large enough effect in the signal ratio in the repeat runs, not every such curve was filed as active; inconclusive = weak or mixed curves, or effect the other way; inactive = no such curve, though single readings can be large or run the other way; the % refers to the signal ratio). Summed up:
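A 17beta-estradiol challenge was applied right after compound transfer to ER-alpha-UAS-bla HEK293 cells previously kept in charcoal-stripped serum. Plates stood 18 hr at 37C and 5% CO2; fluorescence was read following 2 hr FRET substrate loading at room temperature.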

Molecules are shown by their SMILES. Several values for one entry are separate records, joined by “and”; a condition that tells them apart may be missing. Equal entries are not always repeated. Activity calls are given as the source filed them. Unless noted, calls follow the shape of the dose curve; as a rule, active = well fitted curve in the direction sought with a large enough effect in the repeat runs; inconclusive = weak or mixed curves; inactive = no such curve, though single readings can be large; an effect the other way counts as inactive or inconclusive.

Peroxisome proliferator-activated receptor gamma (Homo sapiens), sequence (P37231 whole entry, looked up): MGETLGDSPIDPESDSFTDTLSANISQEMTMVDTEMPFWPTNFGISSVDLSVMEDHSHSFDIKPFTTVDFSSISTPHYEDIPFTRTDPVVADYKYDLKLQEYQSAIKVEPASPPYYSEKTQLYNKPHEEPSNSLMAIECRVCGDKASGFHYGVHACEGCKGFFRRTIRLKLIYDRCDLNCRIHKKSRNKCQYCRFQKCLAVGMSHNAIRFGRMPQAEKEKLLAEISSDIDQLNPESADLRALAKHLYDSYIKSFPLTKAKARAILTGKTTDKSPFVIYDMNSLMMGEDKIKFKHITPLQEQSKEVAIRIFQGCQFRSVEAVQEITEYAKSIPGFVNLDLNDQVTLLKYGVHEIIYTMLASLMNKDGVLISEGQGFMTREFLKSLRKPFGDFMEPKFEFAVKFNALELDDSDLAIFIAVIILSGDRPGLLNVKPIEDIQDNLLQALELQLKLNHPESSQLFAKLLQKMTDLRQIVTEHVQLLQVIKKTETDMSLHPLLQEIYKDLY
Aromatase (Homo sapiens), sequence (P11511 whole entry, looked up): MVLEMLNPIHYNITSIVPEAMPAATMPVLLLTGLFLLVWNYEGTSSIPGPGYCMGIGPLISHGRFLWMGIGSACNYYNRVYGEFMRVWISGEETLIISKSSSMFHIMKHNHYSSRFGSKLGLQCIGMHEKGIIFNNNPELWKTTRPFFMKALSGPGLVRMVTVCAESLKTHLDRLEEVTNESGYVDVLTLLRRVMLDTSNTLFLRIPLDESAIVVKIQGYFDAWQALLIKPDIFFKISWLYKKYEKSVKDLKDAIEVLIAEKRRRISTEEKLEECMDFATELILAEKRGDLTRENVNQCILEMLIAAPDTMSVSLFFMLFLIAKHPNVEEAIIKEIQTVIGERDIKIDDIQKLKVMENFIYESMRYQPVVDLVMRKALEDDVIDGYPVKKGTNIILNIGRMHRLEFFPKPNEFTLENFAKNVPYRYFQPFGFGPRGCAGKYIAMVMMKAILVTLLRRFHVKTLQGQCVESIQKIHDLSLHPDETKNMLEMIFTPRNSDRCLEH
Aryl hydrocarbon receptor (Homo sapiens), sequence (P35869 whole entry, looked up): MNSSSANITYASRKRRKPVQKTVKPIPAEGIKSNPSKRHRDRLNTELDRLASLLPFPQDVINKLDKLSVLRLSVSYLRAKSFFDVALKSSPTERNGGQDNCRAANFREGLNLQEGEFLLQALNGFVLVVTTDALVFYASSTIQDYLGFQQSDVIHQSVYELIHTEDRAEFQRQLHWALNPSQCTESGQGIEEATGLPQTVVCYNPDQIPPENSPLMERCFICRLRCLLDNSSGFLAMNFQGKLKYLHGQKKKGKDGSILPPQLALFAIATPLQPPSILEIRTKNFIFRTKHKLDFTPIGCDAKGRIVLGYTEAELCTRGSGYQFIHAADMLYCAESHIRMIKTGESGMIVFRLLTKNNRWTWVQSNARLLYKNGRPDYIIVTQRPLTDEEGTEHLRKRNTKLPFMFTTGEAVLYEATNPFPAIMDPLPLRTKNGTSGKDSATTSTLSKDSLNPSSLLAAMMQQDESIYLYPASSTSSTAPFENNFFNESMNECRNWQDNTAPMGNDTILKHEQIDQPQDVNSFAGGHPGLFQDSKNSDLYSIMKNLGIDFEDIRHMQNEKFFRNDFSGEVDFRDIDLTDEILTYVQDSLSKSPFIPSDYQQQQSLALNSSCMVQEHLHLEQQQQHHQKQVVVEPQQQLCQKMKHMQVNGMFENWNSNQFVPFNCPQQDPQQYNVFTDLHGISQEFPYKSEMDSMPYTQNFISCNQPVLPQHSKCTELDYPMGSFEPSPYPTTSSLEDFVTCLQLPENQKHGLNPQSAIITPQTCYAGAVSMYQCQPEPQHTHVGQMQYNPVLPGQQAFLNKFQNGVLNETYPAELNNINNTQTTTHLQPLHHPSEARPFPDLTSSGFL
Estrogen receptor (Homo sapiens), sequence (P03372 whole entry, looked up): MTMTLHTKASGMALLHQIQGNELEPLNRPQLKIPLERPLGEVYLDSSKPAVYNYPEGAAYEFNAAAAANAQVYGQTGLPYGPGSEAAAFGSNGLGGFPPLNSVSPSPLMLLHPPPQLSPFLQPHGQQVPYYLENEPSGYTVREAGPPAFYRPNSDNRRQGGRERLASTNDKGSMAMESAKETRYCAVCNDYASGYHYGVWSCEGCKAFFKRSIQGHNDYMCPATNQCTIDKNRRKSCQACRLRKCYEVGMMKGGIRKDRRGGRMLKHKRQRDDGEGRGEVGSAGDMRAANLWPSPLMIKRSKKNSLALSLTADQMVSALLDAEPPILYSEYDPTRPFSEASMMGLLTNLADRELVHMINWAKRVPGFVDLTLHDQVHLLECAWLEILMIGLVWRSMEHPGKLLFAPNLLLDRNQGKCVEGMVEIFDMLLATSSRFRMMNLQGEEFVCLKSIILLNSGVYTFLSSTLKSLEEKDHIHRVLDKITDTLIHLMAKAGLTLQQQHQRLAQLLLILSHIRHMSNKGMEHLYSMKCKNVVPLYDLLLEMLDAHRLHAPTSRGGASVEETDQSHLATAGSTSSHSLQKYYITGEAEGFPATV

`C=C(C#N)C(=O)OCC`: the Potency entry (in test [1]; in test [2]; in test [4]; in [5]; with Aromatase (Homo sapiens); in test [6]) was “inactive” each time. Besides, the Potency result in test [7], in [8], in [10], in [11], in test [12] and in test [13] was “inactive” in each case. The compound was called inactive in test [3], in test [9] and in test [14].

With `C[C@@H](O)[C@H]1C(=O)N2C(C(=O)O)=C(S[C@@H]3CN[C@H](C(=O)N(C)C)C3)[C@H](C)[C@H]12`, the Potency entry (in test [1]; in [2]; in test [4]; in test [5]; with Aromatase (Homo sapiens); in test [6]) was “inactive” each time. In addition, the Potency entry in test [8], in test [15], in test [10], in [11], in test [12] and in test [13] was “inactive” in each case. For the same compound, the compound was called inactive in test [3] and in [9].

On to `CCCCNC(N)=O`, for which the Potency result (in test [1]; in test [2]; in test [4]; in test [5]; with Aromatase (Homo sapiens); in test [6]) was “inactive” each time. Also, the Potency result in test [8], in test [15], in [10], in test [11], in test [12] and in [13] was “inactive” in each case. The outcome in test [3], in test [9] and in [14] was inactive.

`O=C(c1ccc(O)cc1)c1ccc(O)cc1O`: the Potency result (in test [1]; in [2]; in test [4]; in [18]; in test [5]; with Aromatase (Homo sapiens)) was “inactive” in each case. The Potency entry in [6], in [10], in test [12] and in [13] was “inactive” each time. Further, the compound was classed as inactive in [3] and in [9]. The Potency in test [16] was 11.1 µM [inconclusive] (active) and 21.9 µM [inconclusive] (active); in test [17], 5.5 µM (active) and 9.69 µM (active); in test [7], 24.3 µM (active).

As for `CC1(C)O[C@@H]2C[C@H]3[C@@H]4C[C@H](F)C5=CC(=O)CC[C@]5(C)[C@H]4[C@@H](O)C[C@]3(C)[C@]2(C(=O)CO)O1`, the Potency entry (in [1]; in test [2]; in test [4]; in test [17]; in test [5]; with Aromatase (Homo sapiens)) was “inactive” in each case. Besides, the Potency entry in test [6], in [7], in test [8], in [10], in test [11] and in test [12] was “inactive” throughout. Also, the Potency result in test [13] was “inactive”. Besides, the outcome in test [3] and in [9] was inactive.

As for `Cc1ccc(C(=O)O)o1`, the Potency entry (in test [1]; in test [2]; in test [4]; in test [5]; with Aromatase (Homo sapiens); in test [6]) was “inactive” throughout. The Potency result in test [7], in [10], in test [12] and in test [13] was “inactive” each time. Besides, the outcome in [3], in test [9] and in [14] was inactive.

With `CC1=C(CC(=O)O)c2cc(F)ccc2/C1=C\c1ccc(S(C)=O)cc1` (stereo not drawn), the Potency entry (in test [1]; in [2]; in test [4]; in [5]; with Aromatase (Homo sapiens); in test [6]) was “inactive” each time. The Potency entry in test [8], in [10], in [12] and in [13] was “inactive” in each case. Besides, the compound was called inactive in test [3] and in test [9]. Besides, the Potency in [7] was 13.3 µM (active) and 24.3 µM (active).

Turning to `C=C(C)C(=O)OCCCCCC`, the Potency result in [1], in [2], in [19], in [4], in test [16] and in test [17] was “inactive” throughout. In addition, the Potency entry (in test [18]; in [5]; with Aromatase (Homo sapiens); in test [6]; in [8]; in [10]) was “inactive” each time. The Potency entry in [11], in test [12] and in [13] was “inactive” in each case. In addition, the compound was called inactive in test [3], in test [9] and in [14].

For the origin of these results see PubChem BioAssay (Tox21).
